In the supplement of paper PMC4022240:
± gives the standard deviation.

Legend:
Test in all cases: peptide microarray binding signal (635 nm), min-max normalized on array (fraction of array maximum); higher = stronger binding
Conditions in all cases: peptide region: H3 1-13
[1] = target: T1, HaloTag-ATRX ADD domain (163-292)
T1 chain: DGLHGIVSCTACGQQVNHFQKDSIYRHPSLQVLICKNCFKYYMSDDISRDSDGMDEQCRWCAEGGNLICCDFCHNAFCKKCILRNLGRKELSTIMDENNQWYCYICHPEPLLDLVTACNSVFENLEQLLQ
Protocol: (§1)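 Histone 13-mer peptides were synthesized as cellulose conjugates with a C-terminal 20-atom PEG linker and printed in triplicate on nitrocellulose. The sequence given is the unmodified backbone; PTMs (Kme1/2/3, Kac, Sph/Tph, Rme/Rme2a/Rme2s, Rcit) are listed in the label and the 'peptide modifications' condition. Slides were probed at 4 °C for 1 h with biotin-labelled (HQ)5-HaloTag reader fusions (ATRX-ADD, ING2-PHD) then streptavidin-Alexa647, or with rabbit histone antibodies then anti-rabbit Alexa647. The mean 635 nm signal of the triplicate spots was scaled 0-1 between the lowest and highest values on each array.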

[2] = target: HaloTag-ING2 PHD (mouse Ing2 200-280)
Protocol: as §1

[3] = target: anti-H3K4me3 antibody ab8580
Protocol: as §1

[4] = target: anti-H3K9me3 antibody ab8898
Protocol: as §1

[5] = peptide modifications: H3K9me1 H3S10ph, binder concentration: 1:2,000 dilution
[6] = peptide modifications: H3K9me1 H3S10ph, binder concentration: 1:10,000 dilution
[7] = peptide modifications: H3K4me1 H3K9me3, binder concentration: 1:2,000 dilution
[8] = peptide modifications: H3K4me1 H3K9me3, binder concentration: 1:10,000 dilution
[9] = peptide modifications: H3K4me2 H3T6ph, binder concentration: 1:2,000 dilution
[10] = peptide modifications: H3K4me2 H3T6ph, binder concentration: 1:10,000 dilution
[11] = peptide modifications: H3K4me3 H3K9me3, binder concentration: 1:2,000 dilution
[12] = peptide modifications: H3K4me3 H3K9me3, binder concentration: 1:10,000 dilution
[13] = peptide modifications: H3K4me2 H3K9me1, binder concentration: 1:2,000 dilution
[14] = peptide modifications: H3K4me2 H3K9me1, binder concentration: 1:10,000 dilution
[15] = peptide modifications: H3K4me3, binder concentration: 1:2,000 dilution
[16] = peptide modifications: H3K4me3, binder concentration: 1:10,000 dilution
[17] = peptide modifications: H3K4me3 H3K9ac, binder concentration: 1:2,000 dilution
[18] = peptide modifications: H3K4me3 H3K9ac, binder concentration: 1:10,000 dilution
[19] = peptide modifications: H3K9me1, binder concentration: 1:2,000 dilution
[20] = peptide modifications: H3K9me1, binder concentration: 1:10,000 dilution
[21] = peptide modifications: H3K4me1 H3K9me2, binder concentration: 1:2,000 dilution
[22] = peptide modifications: H3K4me1 H3K9me2, binder concentration: 1:10,000 dilution
[23] = peptide modifications: H3K4me2 H3K9me3, binder concentration: 1:2,000 dilution
[24] = peptide modifications: H3K4me2 H3K9me3, binder concentration: 1:10,000 dilution

## ARTKQTARKSTGG [H3 1-13 A R T K Q T A R Kme Sph T G G]
[1]; peptide modifications: H3K9me1 H3S10ph, binder concentration: 50 nM
  peptide microarray binding signal: 0.01 ± 0.00047
[1]; peptide modifications: H3K9me1 H3S10ph, binder concentration: 500 nM
  peptide microarray binding signal: 0.0275 ± 0.00045
[2]; peptide modifications: H3K9me1 H3S10ph, binder concentration: 10 nM
  peptide microarray binding signal: 0.00961 ± 0.00044
[2]; peptide modifications: H3K9me1 H3S10ph, binder concentration: 100 nM
  peptide microarray binding signal: 0.02 ± 0.0008
[3]; [5]
  peptide microarray binding signal: 0.000831 ± 3.9e-05
[3]; [6]
  peptide microarray binding signal: 0.000171 ± 5.1e-06
[4]; [5]
  peptide microarray binding signal: 0.00233 ± 0.00015
[4]; [6]
  peptide microarray binding signal: 0.00138 ± 2.7e-05

## ARTKQTARKSTGG [H3 1-13 A R T Kme Q T A R Kme3 S T G G]
[1]; peptide modifications: H3K4me1 H3K9me3, binder concentration: 50 nM
  peptide microarray binding signal: 0.253 ± 0.034
[1]; peptide modifications: H3K4me1 H3K9me3, binder concentration: 500 nM
  peptide microarray binding signal: 0.336 ± 0.03
[2]; peptide modifications: H3K4me1 H3K9me3, binder concentration: 10 nM
  peptide microarray binding signal: 0.335 ± 0.065
[2]; peptide modifications: H3K4me1 H3K9me3, binder concentration: 100 nM
  peptide microarray binding signal: 0.547 ± 0.039
[3]; [7]
  peptide microarray binding signal: 0.243 ± 0.018
[3]; [8]
  peptide microarray binding signal: 0.101 ± 0.049
[4]; [7]
  peptide microarray binding signal: 0.4 ± 0.096
[4]; [8]
  peptide microarray binding signal: 0.275 ± 0.034

## ARTKQTARKSTGG [H3 1-13 A R T Kme2 Q Tph A R K S T G G]
[1]; peptide modifications: H3K4me2 H3T6ph, binder concentration: 50 nM
  peptide microarray binding signal: 0.00636 ± 7.4e-05
[1]; peptide modifications: H3K4me2 H3T6ph, binder concentration: 500 nM
  peptide microarray binding signal: 0.0142 ± 0.0017
[2]; peptide modifications: H3K4me2 H3T6ph, binder concentration: 10 nM
  peptide microarray binding signal: 0.139 ± 0.025
[2]; peptide modifications: H3K4me2 H3T6ph, binder concentration: 100 nM
  peptide microarray binding signal: 0.385 ± 0.012
[3]; [9]
  peptide microarray binding signal: 0.0372 ± 0.011
[3]; [10]
  peptide microarray binding signal: 0.0131 ± 0.0018
[4]; [9]
  peptide microarray binding signal: 0.00426 ± 0.0013
[4]; [10]
  peptide microarray binding signal: 0.00271 ± 0.00042

## ARTKQTARKSTGG [H3 1-13 A R T Kme3 Q T A R Kme3 S T G G]
[1]; peptide modifications: H3K4me3 H3K9me3, binder concentration: 50 nM
  peptide microarray binding signal: 0.0752 ± 0.0036
[1]; peptide modifications: H3K4me3 H3K9me3, binder concentration: 500 nM
  peptide microarray binding signal: 0.159 ± 0.022
[2]; peptide modifications: H3K4me3 H3K9me3, binder concentration: 10 nM
  peptide microarray binding signal: 0.582 ± 0.018
[2]; peptide modifications: H3K4me3 H3K9me3, binder concentration: 100 nM
  peptide microarray binding signal: 0.742 ± 0.14
[3]; [11]
  peptide microarray binding signal: 1 ± 0.19
[3]; [12]
  peptide microarray binding signal: 1 ± 0.19
[4]; [11]
  peptide microarray binding signal: 0.46 ± 0.11
[4]; [12]
  peptide microarray binding signal: 0.321 ± 0.037

## ARTKQTARKSTGG [H3 1-13 A R T Kme2 Q T A R Kme S T G G]
[1]; peptide modifications: H3K4me2 H3K9me1, binder concentration: 50 nM
  peptide microarray binding signal: 0.0128 ± 0.00075
[1]; peptide modifications: H3K4me2 H3K9me1, binder concentration: 500 nM
  peptide microarray binding signal: 0.0286 ± 0.0013
[2]; peptide modifications: H3K4me2 H3K9me1, binder concentration: 10 nM
  peptide microarray binding signal: 0.656 ± 0.061
[2]; peptide modifications: H3K4me2 H3K9me1, binder concentration: 100 nM
  peptide microarray binding signal: 0.43 ± 0.13
[3]; [13]
  peptide microarray binding signal: 0.365 ± 0.067
[3]; [14]
  peptide microarray binding signal: 0.152 ± 0.018
[4]; [13]
  peptide microarray binding signal: 0.00797 ± 0.0012
[4]; [14]
  peptide microarray binding signal: 0.00398 ± 0.00019

## ARTKQTARKSTGG [H3 1-13 A R T Kme3 Q T A R K S T G G]
[1]; peptide modifications: H3K4me3, binder concentration: 50 nM
  peptide microarray binding signal: 0.00868 ± 0.00032
[1]; peptide modifications: H3K4me3, binder concentration: 500 nM
  peptide microarray binding signal: 0.0201 ± 0.0038
[2]; peptide modifications: H3K4me3, binder concentration: 10 nM
  peptide microarray binding signal: 0.383 ± 0.2
[2]; peptide modifications: H3K4me3, binder concentration: 100 nM
  peptide microarray binding signal: 0.232 ± 0.072
[3]; [15]
  peptide microarray binding signal: 0.596 ± 0.33
[3]; [16]
  peptide microarray binding signal: 0.549 ± 0.54
[4]; [15]
  peptide microarray binding signal: 0.0584 ± 0.025
[4]; [16]
  peptide microarray binding signal: 0.0227 ± 0.011

## ARTKQTARKSTGG [H3 1-13 A R T Kme3 Q T A R Kac S T G G]
[1]; peptide modifications: H3K4me3 H3K9ac, binder concentration: 50 nM
  peptide microarray binding signal: 0.00768 ± 0.00092
[1]; peptide modifications: H3K4me3 H3K9ac, binder concentration: 500 nM
  peptide microarray binding signal: 0.00948 ± 0.00033
[2]; peptide modifications: H3K4me3 H3K9ac, binder concentration: 10 nM
  peptide microarray binding signal: 0.216 ± 0.039
[2]; peptide modifications: H3K4me3 H3K9ac, binder concentration: 100 nM
  peptide microarray binding signal: 0.199 ± 0.014
[3]; [17]
  peptide microarray binding signal: 0.289 ± 0.062
[3]; [18]
  peptide microarray binding signal: 0.621 ± 0.31
[4]; [17]
  peptide microarray binding signal: 0.0528 ± 0.047
[4]; [18]
  peptide microarray binding signal: 0.0162 ± 0.0043

## ARTKQTARKSTGG [H3 1-13 A R T K Q T A R Kme S T G G]
[1]; peptide modifications: H3K9me1, binder concentration: 50 nM
  peptide microarray binding signal: 0.0276 ± 0.00028
[1]; peptide modifications: H3K9me1, binder concentration: 500 nM
  peptide microarray binding signal: 0.0642 ± 0.0027
[2]; peptide modifications: H3K9me1, binder concentration: 10 nM
  peptide microarray binding signal: 0.0068 ± 0.00044
[2]; peptide modifications: H3K9me1, binder concentration: 100 nM
  peptide microarray binding signal: 0.0424 ± 0.0055
[3]; [19]
  peptide microarray binding signal: 0.00068 ± 2.9e-05
[3]; [20]
  peptide microarray binding signal: 0.000628 ± 6.7e-06
[4]; [19]
  peptide microarray binding signal: 0.00122 ± 7.3e-05
[4]; [20]
  peptide microarray binding signal: 0.00098 ± 4.6e-05

## ARTKQTARKSTGG [H3 1-13 A R T Kme Q T A R Kme2 S T G G]
[1]; peptide modifications: H3K4me1 H3K9me2, binder concentration: 500 nM
  peptide microarray binding signal: 0.0151 ± 0.00042
[2]; peptide modifications: H3K4me1 H3K9me2, binder concentration: 10 nM
  peptide microarray binding signal: 0.155 ± 0.014
[2]; peptide modifications: H3K4me1 H3K9me2, binder concentration: 100 nM
  peptide microarray binding signal: 0.182 ± 0.062
[3]; [21]
  peptide microarray binding signal: 0.0488 ± 0.0073
[3]; [22]
  peptide microarray binding signal: 0.0289 ± 0.0056
[4]; [21]
  peptide microarray binding signal: 0.00408 ± 0.00035
[4]; [22]
  peptide microarray binding signal: 0.00409 ± 0.00034

## ARTKQTARKSTGG [H3 1-13 A R T Kme2 Q T A R Kme3 S T G G]
[1]; peptide modifications: H3K4me2 H3K9me3, binder concentration: 50 nM
  peptide microarray binding signal: 0.133 ± 0.011
[1]; peptide modifications: H3K4me2 H3K9me3, binder concentration: 500 nM
  peptide microarray binding signal: 0.21 ± 0.019
[2]; peptide modifications: H3K4me2 H3K9me3, binder concentration: 10 nM
  peptide microarray binding signal: 1 ± 0.17
[2]; peptide modifications: H3K4me2 H3K9me3, binder concentration: 100 nM
  peptide microarray binding signal: 1 ± 0.088
[3]; [23]
  peptide microarray binding signal: 0.491 ± 0.058
[3]; [24]
  peptide microarray binding signal: 0.325 ± 0.12
[4]; [23]
  peptide microarray binding signal: 0.429 ± 0.054
[4]; [24]
  peptide microarray binding signal: 0.369 ± 0.044
